Screening data (PubChem)
An excerpt weighted towards active compounds, which were near 2.7% of everything screened.
TAG inh: reduces triacylglycerol accumulation in H9c2 cells | Nile Red lipid (TAG) fluorescence; cells loaded with 200 µM oleic acid | 0.66% of 230,000 active | inhibition, % at 12.5 µM;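 active = pattern-corrected inhibition of lipid staining of at least 50% with the nuclear-stain viability signal not falling by more than 50%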
MPTP block: inhibitors of mitochondrial permeability transition pore; isolated mouse mitochondria, Ca2+ swelling absorbance, 30 min; inhibition, % at 10 µM; 1.4% of 360,000 active; AID 602449;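 active = inhibition of 50% or more, scaled per plate between neutral and stimulator controls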
NadD block: inhibitors of Staphylococcus aureus NadD; purified NadD enzyme, colorimetric absorbance read-out; inhibition, % at 20 µM; 0.78% of 360,000 active; in the data active = inhibition above about 26%
aDG glyco act: increases alpha dystroglycan glycosylation | AID 624168 | Pro5-aDG cells, alpha-DG glycosylation AlphaScreen (IIH6); 0% Pro5, 100% B10-LARGE cell signal | activation, % at 10 µM | 0.22% of 360,000 active;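 active = activation of at least 8% versus controls, or a plate z-score of at least 8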;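 note: Pro5 are CHO cells carrying HIG-tagged alpha-DG that lacks glycosylation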
MPTP counter: Rhodamine 123 counter-screen of mitochondrial pore hits; shares compounds with MPTP block; isolated mitochondria, membrane potential, Rhodamine 123 fluorescence; 78% of 5,000 active; AID 624504; inhibition, % at 10 µM; in the data active = inhibition above about 22%
MPTP abs DR: MPTP inhibition, dose response swelling confirmation. isolated mitochondria swelling, absorbance. AID 651561. shares compounds with MPTP block. IC50, µM. 58% of 780 active; in the data active = IC50 below about 20 µM
MPTP counter DR: counter-screen for mitochondrial permeability transition pore inhibitors, dose response; shares compounds with MPTP block; isolated mitochondria counterscreen, fluorescence read-out; IC50, µM; 49% of 780 active; in the data active = IC50 below about 80 µM
Of the large screens only hits and unclear results are named; the others gave an inactive call (follow-up assays come after a bar, where shown).

COc1ccc(N2CCN(CCNC(=O)Nc3ccc(C)c(Cl)c3)CC2)cc1	none (no result: TAG inh)
CON(C)C(=O)CC(CNC(=O)OC(C)(C)C)c1ccc(Cl)cc1 (configuration not stated)	none
CCn1c(SCC(=O)Nc2ccccc2)nc2c(c1=O)SCC2	none
N#Cc1c(C(F)(F)F)cc(=O)n2c1[nH]c1ccccc12	MPTP block 91.7 (no result: TAG inh) | MPTP counter 93.6
O=C(NCC1CCCO1)c1ccc(Cl)c(S(=O)(=O)N2CCCCC2)c1 (configuration not stated)	none
O=C(/C=C/c1ccccc1)Nc1cccc(S(=O)(=O)Nc2ccccc2F)c1	MPTP block 51 | MPTP counter 56
COc1ccccc1CNCCS(=O)(=O)NN1CCOCC1	none
COc1cc(OC)cc(C(=O)NNC(=O)CCC2CCCC2)c1	none
COc1ccc(C)cc1Nc1n[n+](-c2ccccc2)c(-c2c(OC)ccc3ccccc23)s1	MPTP block 99.5 | MPTP counter 104.6
CCC(C)(C)NC(=S)Nc1ccc(-c2nc3ccc(C)cc3s2)cc1	MPTP block 84.8 | MPTP counter 34.4
CCc1ccc(-c2cc(C(=O)Nc3c(C)n(C)n(-c4ccccc4)c3=O)c3ccccc3n2)s1	none (no result: TAG inh)
Cc1cccc(CSCCNC(=S)Nc2ccccc2)c1	MPTP block 82.2 (no result: TAG inh) | MPTP counter 78.8
Cc1ccccc1Oc1ccc2c(c1)[C@@H]1C[C@H](N(C)C(=O)c3cccnc3)[C@H]([C@H](C)O)C(=O)N1CC2	none
CN(C)S(=O)(=O)c1cccc(NC(=O)CSc2ncnc3ccccc23)c1	MPTP block 84.2 | MPTP counter 66.4
CN(C)CCN1CCN(C2CN(Cc3ccc(F)cc3)S(=O)(=O)C2)CC1 (configuration not stated)	none (no result: TAG inh)
Cc1nn(C)c(C)c1CN(Cc1nc(CCC(C)C)no1)C(C)C	MPTP block 103 | MPTP counter 93
O=C(Nc1cc(S(=O)(=O)Nc2ccccc2Cl)ccc1O)c1cc2c(s1)CCCC2	MPTP block 89 | MPTP counter 83
CCOC(=O)C1(CCOc2ccccc2)CCN(Cc2cccc(OC)c2OC)CC1	MPTP block 75 | MPTP counter 33
CC(C)(C)C(=O)Cn1c(=N)n(Cc2ccccc2Cl)c2ccccc21	MPTP block 56 | MPTP counter inactive | MPTP abs DR 11 | MPTP counter DR 55
CCCS(=O)(=O)N1CCC(C(=O)Oc2ccc(OC)cc2)CC1	none (no result: TAG inh)
Cc1nc(SCC(=O)NCc2ccco2)c2c3c(sc2n1)CCCC3	none (no result: TAG inh)
CC(C)N(Cc1ccccc1)C(=O)COC(=O)c1cc(S(=O)(=O)N(C)C)ccc1N1CCCC1	none
COc1ccc(N2CCC(CNC(=O)Nc3ccc(Cl)cc3)C2)cc1 (configuration not stated)	MPTP block 90.7 | MPTP counter 74.6
Cc1nn(C)c(Cl)c1NC(=O)OCc1ccc(Cl)cc1Cl	MPTP block 87 (no result: TAG inh) | MPTP counter 92
Cc1ccc(-c2nn(-c3ccccc3)cc2/C=C(\C#N)c2cccc(C#N)c2)o1	none
COc1ccccc1C(CNC(=O)CNC(=O)c1cccc(Cl)c1)N1CCCC1 (configuration not stated)	none
COc1cc2ccccc2cc1C(=O)N(CCN(C)C)c1nc2c(C)cccc2s1	MPTP block 69 (no result: TAG inh) | MPTP counter inactive | MPTP abs DR inactive | MPTP counter DR inactive
O=C(CNCc1ccc(F)cc1)Nc1cc(S(=O)(=O)N2CCOCC2)ccc1Cl	none
Cc1cc(N2CCN(C(=O)Nc3ccc(F)cc3F)CC2)c2ccccc2n1	none (no result: TAG inh)
Cc1ccc(CN2C(=O)CSCC2(C)C(=O)NCc2ccccc2)cc1 (configuration not stated)	none (no result: TAG inh, NadD block)
O=C1NC(=Nc2ccc(Cl)cc2)SC1Cc1cc(Cl)ccc1Cl (configuration not stated)	MPTP block 65.2 | MPTP counter 83.9
CCc1nc2ccc(C(=O)Nc3cccc(OCC(=O)N(C)C)c3)cn2c1N(CC)CCOC	none
COc1ccc(C(C(=O)NC2CCCC2)n2c(-c3cccs3)nc3ccccc32)cc1 (configuration not stated)	none (no result: TAG inh, NadD block)
COc1ccccc1N=Cc1c(C)c(C#N)c2[nH]c3ccccc3n2c1=O	none
O=S(=O)(Nc1ccccc1O)c1ccc(-c2ccccc2)cc1	MPTP block 84.2 | MPTP counter 90.1
CC(=C/c1ccccc1)/C=N/NC(=O)CSc1nc(C)cc(C)n1	MPTP block 62 | MPTP counter 33
O=C(N/N=C/c1c(O)ccc2ccccc12)c1[nH]ncc1Br	MPTP block 54.7 (no result: TAG inh) | MPTP counter 55.4
CC(C)Nc1nc(NCCOc2ccccc2Cl)c2sc(-c3ccccc3)cc2n1	MPTP block 60.1 | MPTP counter 105.0
O=C(CSc1nc(-c2ccccc2Cl)ns1)Nc1ccc2c(c1)OCO2	MPTP block 87 (no result: TAG inh) | MPTP counter 80
COc1ccccc1Oc1ccc(S(=O)(=O)N2CCOCC2)cc1S(=O)(=O)N1CCOCC1	none (no result: TAG inh)
COCCN1CCN(C(=O)c2cc(COc3ccc(Cl)cc3OC)on2)CC1	none
N#CC(C#N)=NNc1ccc(S(=O)(=O)N2CCCC2)cc1	MPTP block 99.1 (no result: TAG inh) | MPTP counter 90.4
Cc1ccc(NC(=O)C2CCN(S(=O)(=O)c3ccc(N4CCCC4=O)cc3)CC2)cc1Cl	MPTP block 101.6 (no result: TAG inh) | MPTP counter 108.0
O=C(Nc1ccccc1Cc1ccccc1)c1ccccc1NS(=O)(=O)c1ccc(Cl)s1	MPTP block 64.2 (no result: TAG inh) | MPTP counter 51.0
CN(C)S(=O)(=O)c1cccc(COC(=O)CCNC(=O)c2ccc([N+](=O)[O-])cc2)c1	none
COc1ccccc1CNC(=O)CCc1nnc2ccc(NCCCN3CCCC3=O)nn12	none (no result: TAG inh)
N#CCCn1nc(-c2ccc([N+](=O)[O-])cc2)cc1Nc1ccccc1NC(=O)C(F)(F)F	MPTP block 92.9 (no result: TAG inh) | MPTP counter 91.4
N#CC1=C2N=C(N)c3ccccc3N2C2=C(C(=O)CCC2)C1c1ccccc1F (configuration not stated)	none
COc1ccc(NCC(=O)Nc2ccc(C#N)cc2)cc1Cl	MPTP block 76 (no result: TAG inh) | MPTP counter 84
Cc1csc2c(N3CCN(C(=O)NC(C)(C)C)CC3)ncnc12	none
